Screening data: PubChem, Broad Institute
An excerpt weighted towards active compounds, which were near 3.1% of everything screened.
RAD52 anneal inh = RAD52 DNA annealing inhibitors, primary screen, biochemical, FRET, single point, set 2. DNA repair protein RAD52 homolog (Homo sapiens), P43351. recombinant RAD52 DNA annealing, FRET fluorescence. inhibition, % at 18.7 µM. hit rate 0.46% among 360,000;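 active = every replicate showing at least 50% inhibition; inconclusive = mean inhibition at least 50% but not in every replicate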
GSIS activator = GLuc luminescence reporter in INS-1E cells, primary screen for activators of glucose-dependent secretion of insulin; INS-1E GLuc reporter insulin secretion, 2-3 h; activation, % at 16.6 µM; hit rate 0.61% among 370,000; AID 743287, 2014;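 active = lowest replicate activation of at least 40%, so every replicate reaches that level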;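 note: 0% = median of neutral control wells and 100% = median of IBMX positive control wells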
dFosB activator = activators of delta FosB homodimer, primary screen, biochemical, fluorescence polarization, TAMRA-CDK5 oligo, single point; Protein FosB (Mus musculus), P13346; purified delta FosB; percent of positive-control signal above neutral wells; activation, % at 25 µM; hit rate 0.99% among 340,000; AID 493131, 2011;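 active = mean activation above about 17%, with every replicate also reaching it, limit read from the data, passing the limit was not always enough; inconclusive = only one of the two conditions met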
MLL AF4-AF9 inh = inhibitors of AF4 peptide binding to AF9, primary screen, biochemical, AlphaScreen, biotin-AF4 peptide, FLAG-AF9, single point; Protein AF-9 (Homo sapiens), P42568; inhibition, % at 10 µM; hit rate 0.47% among 350,000; AID 651704, 2012;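 active = every replicate reaching a set inhibition limit, whatever the replicate mean, cut at about 25% in these data; inconclusive = mean inhibition reaches that limit but some replicates miss it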;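 note: 0% = plate neutral control median and 100% = total signal loss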
Target sequence (P42568 whole entry, looked up): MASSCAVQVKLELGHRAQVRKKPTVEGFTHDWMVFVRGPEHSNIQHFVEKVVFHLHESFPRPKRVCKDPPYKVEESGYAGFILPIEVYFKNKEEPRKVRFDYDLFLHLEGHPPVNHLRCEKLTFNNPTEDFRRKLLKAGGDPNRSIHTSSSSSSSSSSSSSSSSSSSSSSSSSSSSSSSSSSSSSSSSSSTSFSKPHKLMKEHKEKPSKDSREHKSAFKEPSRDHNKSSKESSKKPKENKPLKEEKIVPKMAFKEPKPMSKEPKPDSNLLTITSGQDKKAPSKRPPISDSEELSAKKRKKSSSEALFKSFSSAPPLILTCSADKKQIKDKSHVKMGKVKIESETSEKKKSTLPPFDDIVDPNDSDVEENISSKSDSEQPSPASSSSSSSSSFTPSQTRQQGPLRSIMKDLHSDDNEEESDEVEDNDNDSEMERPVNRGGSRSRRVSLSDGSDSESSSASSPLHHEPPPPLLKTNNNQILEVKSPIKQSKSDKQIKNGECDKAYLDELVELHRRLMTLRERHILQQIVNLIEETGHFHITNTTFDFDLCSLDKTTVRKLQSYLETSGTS
RAD54 inh = inhibitors of human RAD54 branch migration, primary screen, biochemical, fluorescence, single point; AID 602329, 2012; inhibition, % at 10.4 µM; DNA repair and recombination protein RAD54-like (Homo sapiens), Q92698; RAD54 Holliday junction branch migration, FAM/BHQ fluorescence; hit rate 0.14% among 360,000;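 active = mean normalized replicate activity at least 40 and at least half of replicates scoring 40 or more; inconclusive = only one of the two criteria met; inactive = mean below 40 and under half of replicates reaching 40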;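 note: 0% = median of neutral control wells and 100% = median of positive control wells; inhibitors cause a drop in the FAM fluorescence signal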
DENV2 CPE rescue = inhibitors of DENV2 cytopathic effect, primary screen, cell-based, plate reader, single concentration; DENV2-infected cells, cytopathic effect rescue; CPE inhibition, % at 9.99 µM; hit rate 1.7% among 350,000; AID 651640, 2012; in the data active = CPE inhibition above about 20%, passing the limit was not always enough; inconclusive = no clear call, values can overlap the other calls; tested in BHK-21 cells;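 note: 0% = median of neutral control wells and 100% = median of positive control wells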
* hit, by the source's call; u = inconclusive; x = no result given; ! = not active in a repeat.

SMILES	RAD52 anneal inh	GSIS activator	dFosB activator	MLL AF4-AF9 inh	RAD54 inh	DENV2 CPE rescue
O=C(C[C@@H]1CC[C@H](NC(=O)Cc2cccnc2)[C@@H](CO)O1)Nc1ccc(-c2ccccc2)cc1	8.6	-0.2	x	-2.1	-7.4	u
O=C(Cn1c(O)c(/C=C2\C=Nc3ccccc32)sc1=O)Nc1ccc2c(c1)OCO2	-31.8	11.4	36.4*	4.9	2.3	x
Cc1cc(C)nc(NS(=O)(=O)c2ccc(N/C=C\C(=O)c3ccc(Cl)cc3)cc2)n1	x	x	-11.4	x	7.1	x
COc1cccc(CNC(=O)c2cc3c(c(-c4cccc(-c5cccc(C#N)c5)c4)n2)[C@H](CCO)N([S@@](=O)C(C)(C)C)C3)c1	59.4*	-0.1	x	6.7	-4.4	-2.5
C[C@@H]1CN([C@H](C)CO)C(=O)c2cccc(NC(=O)c3ccc(-c4nccs4)cc3)c2O[C@H]1CN(C)C(=O)Nc1ccc(F)cc1	-13.7	7.5	x	-0.1	-0.9	-6.6
COc1cc2cnc(-c3ccsc3)cc2cc1OC	1.9	50.2*	8.7	-4.6	16.6	-7.1
Cc1c(OCC(=O)N(C)c2ccccc2)ccc2c3c(c(=O)oc12)CCC3	5.8	-5.0	-18.2	31.9*	5.1	u
Cc1cccc(N2CCN(C(=S)Nc3ccc4nc(N5CCN(C)CC5)cc(C)c4c3)CC2)c1C	48.9	22.4	-16.5	5.2	2.6	5.7
O=C(Nc1ccc(S(=O)(=O)N2CCCCC2)cc1)c1ccc(=O)[nH]c1	-20.5	11.7	-4.1	1.2	4.1	9.6
C=C1C(=O)O[C@H]2[C@@H]1CC/C(CO)=C\CC[C@@]1(C)O[C@@H]21	-0.8	x	x	-2.9	x	-5.8
O=C(CCSc1nnc(-c2ccccc2)o1)N1CCOCC1	-6.8	0.6	-1.1	5.3	x	26.8*
C[C@@H]1CCCCO[C@@H](CN(C)Cc2ccc3c(c2)OCO3)[C@@H](C)CN([C@@H](C)CO)C(=O)c2cc(NC(=O)Nc3ccc(C(F)(F)F)cc3)ccc2O1	45.8	-22.8	x	3.3	-1.9	-30.1
Cc1noc(C)c1NC(=O)Nc1ccc2c(c1)C(=O)N([C@@H](C)CO)C[C@H](C)[C@H](CN(C)C(=O)CCCN(C)C)OCCCC[C@H](C)O2	3.7	1.9	x	-1.6	5.2	u
O=S(=O)(c1ccccc1F)N1CC[C@@H]2[C@H](CO)Nc3ccc(-c4ccccc4)cc3[C@@H]21	35.4	3.6	x	2.2	4.1	23.8*
C[C@H]1CN([C@@H](C)CO)C(=O)c2c(c3ccccc3n2C)-c2ccccc2CO[C@@H]1CN(C)S(=O)(=O)c1cccs1	-2.3	-8.0	x	1.9	-10.0	3.8
CCc1ccc2c(F)cccc2n1	-33.0	-0.7	x	-1.7	-9.4	60.1*
CC(/C=C/C(=O)c1ccc(C)cc1)=C\c1ccccc1	x	x	-3.7	x	x	x
C[C@H](CO)N1C[C@H](C)[C@H](CN(C)S(=O)(=O)c2cn(C)cn2)Oc2ccc(NC(=O)CCC(F)(F)F)cc2C1=O	8.9	26.9	x	-8.1	-5.1	1.6
OCCNc1nc(-c2ccccc2)c2cc(Br)ccc2n1	4.2	59.3*	-7.5	0.0	6.6	-2.0
OC[C@@H]1[C@@H](c2ccccc2)C2(CN(CC3CCOCC3)C2)N1Cc1nccs1	-2.9	6.9	x	-0.7	x	51.1*
CCCCOc1ccc(C(=O)NN2CCOCC2)cc1	-6.0	12.0	-4.0	-2.5	x	8.9
CCCCNC(=O)CNC(=S)N(CCCN1CCOCC1)Cc1cccs1	-4.3	x	-2.2	-1.9	0.6	44.5*
CCC(=O)N1CC2(C1)[C@@H](c1ccccc1)[C@@H](CO)N2CC1CC1	9.8	-1.5	x	-2.8	x	-3.9
CCC(=O)N1CCc2cc(OC)c(OC)cc2C1COc1ccccc1OC (stereo unspecified)	-19.4	47.5*	-7.3	-1.2	x	1.4
Cc1cccc(CN(C)C[C@@H]2OCc3cn(nn3)CCCC(=O)N([C@H](C)CO)C[C@H]2C)c1	-9.3	11.7	x	-2.3	2.5	-4.2
SMILES	RAD52 anneal inh	GSIS activator	dFosB activator	MLL AF4-AF9 inh	RAD54 inh	DENV2 CPE rescue
Cc1[nH]n(-c2ccccc2)c(=O)c1C=Nc1ccc(S(=O)(=O)N=C(N)N)cc1	-13.7	16.7	26.4*	-1.3	1.0	-1.4
CC(C)C#Cc1ccc2c(c1)O[C@H](CN(C)Cc1cncnc1)[C@@H](C)CN([C@@H](C)CO)S2(=O)=O	15.9	-14.9	x	3.2	4.7	9.1
O=C(CSc1nnc(-c2ccncc2)o1)Nc1cc(Cl)ccc1C(=O)O	-11.5	8.9	-9.1	-9.9	-0.7	39.1*
COc1ccccc1NCCC(=O)O	-8.2	19.5	-1.6	1.9	x	2.3
C[C@H](CO)N1C[C@H](C)[C@@H](CN(C)Cc2cccnc2)Oc2cc(Br)ccc2S1(=O)=O	-3.2	-20.3	x	0.7	0.1	44.7*!
C[C@@H]1CCCCO[C@@H](CN(C)C(=O)Nc2ccc(C(F)(F)F)cc2)[C@H](C)CN([C@@H](C)CO)C(=O)c2cc(NS(=O)(=O)c3ccc(F)cc3)ccc2O1	-48.1	11.2	x	-4.7	3.5	60.8*
Cc1noc(C)c1S(=O)(=O)Nc1ccc2c(c1)C(=O)N([C@H](C)CO)C[C@H](C)[C@@H](CN(C)Cc1ccncc1)O2	-13.8	-3.7	x	-1.5	5.8	4.1
CCC(C)N1C(=O)S/C(=C/c2ccc(N3CCOCC3)cc2C)C1=O (stereo unspecified)	-15.0	9.0	-2.0	26.3*	x	4.4
COC(=O)c1cc(OC)c(OC)cc1NC(=O)c1ccc(OC)c(OC)c1	x	x	19.1*	x	9.8	x
O=C(C[C@@H]1C=C[C@H](NC(=O)C2CCOCC2)[C@H](CO)O1)NCC1CCCCC1	-5.5	12.2	x	-1.7	-6.3	-3.1
O=C(Nc1ccc(C(O)c2ccccc2)cc1)[C@@H]1O[C@H](CO)[C@H](O)[C@H](O)[C@H]1O (stereo partly specified)	2.2	15.4	x	-6.9	-0.4	7.5
